Screening data from PubChem BioAssay.
A selection: hits, their analogues and other compounds. The true share with any hit is near 4.8%.
DAX1 inh-1: inhibitors of DAX1 repression of SF-1 activated StAR promoter | HEK293T StAR-luciferase reporter, SF-1/DAX-1 repression relief | inhibition, % at 6.8 µM | 370,000 compounds, 1.1% hits | AID 652010;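 active = inhibition above the mean over all tested compounds plus 3 SD, cut at about 3.6% in these data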;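 also: higher inhibition means more luminescence from relief of DAX-1 repression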
DAX1 inh-2: inhibits human nuclear receptor DAX1. P51843. HEK293 Gal4-DAX1 luciferase reporter, luminescence. inhibition, % at 6.75 µM. 340,000 compounds, 0.99% hits. AID 504766;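 active = inhibition above the mean over all tested compounds plus 3 SD, cut at about 4.2% in these data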;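 also: inhibition shows as a rise in luminescence from relieved DAX1 repression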
Target sequence (P51843 207-470 limits assumed): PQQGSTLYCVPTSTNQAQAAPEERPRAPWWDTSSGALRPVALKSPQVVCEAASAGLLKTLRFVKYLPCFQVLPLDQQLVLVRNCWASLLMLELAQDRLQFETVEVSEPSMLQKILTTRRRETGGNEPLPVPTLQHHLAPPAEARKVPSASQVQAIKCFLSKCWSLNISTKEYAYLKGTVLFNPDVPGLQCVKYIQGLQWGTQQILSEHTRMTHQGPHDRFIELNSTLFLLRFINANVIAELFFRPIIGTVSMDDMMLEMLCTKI
hgDAF12 agonist: activates the H. glycines DAF-12 receptor ligand-binding domain. 370,000 compounds, 1.8% hits. activation, % at 6.8 µM. HEK293 GAL4-hgDAF12 UAS-luciferase reporter, agonist luminescence; normalized to butyrate control;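 active = activation above a cutoff set at the mean of all screened compounds plus 3 SD, cut at about 10% in these data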
ssDAF12 agonist: activates DAF-12 receptor from parasite S. stercoralis; HEK293 ssDAF-12/GRIP1 lit1-tk-luc reporter, luminescence; % of 3 µM dafachronic acid response; activation, % at 6.8 µM; 370,000 compounds, 1% hits;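 active = activation above the mean over all tested compounds plus 3 SD, cut at about 0.9% in these data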
SMARCA2 act: increases SMARCA2 function in MMTV reporter cells; MG213 cells, MMTV-luciferase reporter, dexamethasone, overnight; activation, % at 9.1 µM; 370,000 compounds, 1% hits; in the data active = activation above about 7.8%
hcDAF-12 act: H. contortus DAF-12 activation, primary screen | activation, % at 6.8 µM | HEK293 hcDAF-12 lit1-tk-luc reporter, luminescence; 0% DMSO, 100% Δ7-dafachronic acid | 370,000 compounds, 1.4% hits;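 active = activation above the mean of all tested compounds plus 3 SD, cut at about 5.5% in these data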
SMARCA2 act conf: SMARCA2 activation, confirmation screen | AID 652260 | shares compounds with SMARCA2 act | 3,500 compounds, 30% hits | activation, % at 9.1 µM | MG213 cells, MMTV-luciferase with dexamethasone, luminescence, overnight; MG213 cells expressing E1A, Rb sequestered; DMSO wells 0%, reference activator 100%;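 active = activation above its plate's cutoff, the mean activation of tested wells plus 3 SD, cut at about 7.9% in these data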
VP16 Luc act: activates GAL4-VP16 luciferase, flagging SMARCA2 activator hits; AID 686939; HEK293 GAL4-VP16 pG5luc reporter, luciferase luminescence; scaled: DMSO wells 0%, SAHA wells 100%; activation, % at 9.1 µM; shares compounds with SMARCA2 act; 3,500 compounds, 41% hits;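 active = activation above the solvent-only control well mean plus 3 SD, averaged across control plates, cut at about 5.2% in these data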
LXRb hcDAF ctr: counter-screen for hcDAF-12 agonists: agonists of human LXR-beta | shares compounds with hcDAF-12 act | HEK293 Gal4-LXR tk-luc reporter, luminescence, 24 h; normalized: DMSO 0%, positive control 100% | activation, % at 6.8 µM | 3,400 tested, under 10 active;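 active = mean percent activation of the reporter above a cutoff set as the average over tested compounds plus their standard deviation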
Target sequence (P55055 whole entry, looked up, the tested form may be a part): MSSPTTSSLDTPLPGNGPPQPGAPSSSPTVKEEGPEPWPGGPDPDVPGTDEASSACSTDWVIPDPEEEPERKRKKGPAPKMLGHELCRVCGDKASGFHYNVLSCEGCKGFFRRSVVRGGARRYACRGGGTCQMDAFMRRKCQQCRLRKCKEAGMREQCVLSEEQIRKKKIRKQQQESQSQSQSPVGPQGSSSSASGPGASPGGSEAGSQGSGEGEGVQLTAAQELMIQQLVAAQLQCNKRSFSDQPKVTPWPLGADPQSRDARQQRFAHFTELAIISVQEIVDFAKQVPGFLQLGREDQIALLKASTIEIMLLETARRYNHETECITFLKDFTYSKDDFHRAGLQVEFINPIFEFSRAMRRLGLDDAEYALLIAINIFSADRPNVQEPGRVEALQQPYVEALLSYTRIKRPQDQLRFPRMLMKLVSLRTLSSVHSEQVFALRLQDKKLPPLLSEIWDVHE
hcDAF12 conf: hcDAF-12 agonism, confirmation assay. shares compounds with hcDAF-12 act. HEK293 hcDAF-12 lit1-tk-luc reporter, luminescence; % of Δ7-dafachronic acid response. 3,400 compounds, 61% hits. AID 743032. activation, % at 6.8 µM;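 active = mean activation across triplicate tests above the threshold derived from the earlier primary screen, cut at about 5.5% in these data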
hgDAF12 ag: confirmation of H. glycines DAF-12 agonists. AID 743050. activation, % at 6.8 µM. shares compounds with hgDAF12 agonist. HEK293 GAL4-hgDAF12 luciferase reporter, agonist mode; percent of butyrate response. 3,300 compounds, 80% hits;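 active = mean activation over triplicate wells above the hit cutoff derived from the earlier primary screen, cut at about 11% in these data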
LXRb DAF12 ctr: counter-screen for DAF-12 agonists: agonists of human LXR-beta; HEK293 Gal4-LXR luciferase reporter, 24 h; 3,300 tested, under 10 active; shares compounds with hgDAF12 agonist; activation, % at 6.8 µM;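 active = mean activation of the triplicate above a set limit carried over from the primary screen, none filed active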
Each line names hits and unclear results; the compound was inactive in the other large screens (follow-up assays come after a bar, where shown); ! = repeats disagree.

O=C1CCC(CNc2ccccc2)N1c1ccccc1 (stereo unspecified)	none (no result: DAX1 inh-1, DAX1 inh-2, SMARCA2 act)
CC(C)C[C@H]1COc2cccc(F)c2S(=O)(=O)N1Cc1cn(Cc2ccc(F)cc2)nn1	none (no result: DAX1 inh-2)
CC1=CC(C)=Nc2ccc(C)cc2N1	DAX1 inh-1 4.1, hgDAF12 agonist 15.7, SMARCA2 act 8.8!, hcDAF-12 act 5.6 | SMARCA2 act conf inactive | VP16 Luc act 11.2 | LXRb hcDAF ctr inactive | hcDAF12 conf inactive | hgDAF12 ag 11.6! | LXRb DAF12 ctr inactive
COc1cccc(CSc2nc3ccncc3[nH]2)c1	hgDAF12 agonist 15.2, SMARCA2 act 9.3 | SMARCA2 act conf inactive | VP16 Luc act 7.0 | hgDAF12 ag 13.8 | LXRb DAF12 ctr inactive
CCOC(=O)[C@]12CCCC=C1N(Cc1ccc(OC)cc1)C(=O)[C@@H]2CC(=O)N1CCCC1	none (no result: DAX1 inh-2)
CCn1c(C(O)c2ccccc2)nc2ccccc21 (stereo unspecified)	none
O=C(Nc1cccc(Cl)c1)c1ccc2c(c1)OCCO2	hgDAF12 agonist 21.0, SMARCA2 act 9.0, hcDAF-12 act 6.5 | SMARCA2 act conf inactive | VP16 Luc act 8.7 | hgDAF12 ag 18.0 | LXRb DAF12 ctr inactive
Cc1ccc(C(=O)N/N=C2\CCc3ccccc32)c(C)c1	hgDAF12 agonist 15.2, SMARCA2 act 8.5 | SMARCA2 act conf inactive | VP16 Luc act 11.0 | hgDAF12 ag 13.6 | LXRb DAF12 ctr inactive
COc1ccccc1-c1nnc(-c2ccc(C)cc2)o1	DAX1 inh-2 8.4, hgDAF12 agonist 11.5, SMARCA2 act 12.5, hcDAF-12 act 8.0 | SMARCA2 act conf inactive | VP16 Luc act 7.1 | LXRb hcDAF ctr inactive | hcDAF12 conf 8.5
O=c1c2ccccc2[nH]c(=S)n1CC1CCCO1 (stereo unspecified)	none
CCN(CC)CCCNc1nc2ccccc2c2[nH]c3ccc(OC)cc3c12	ssDAF12 agonist 3.6, SMARCA2 act 54, hcDAF-12 act 14 | SMARCA2 act conf inactive | VP16 Luc act inactive | LXRb hcDAF ctr inactive | hcDAF12 conf 16
O=C(NNC(=O)c1ccc2c(=O)n3c(nc2c1)CCC3)c1ccc(F)cc1	none
COc1ccccc1C=NN=C(N)C(N)=NN=Cc1ccccc1OC	none
Cc1ccc(C(=O)Nc2nnc(C)s2)cc1	DAX1 inh-1 4.3, hgDAF12 agonist 15.9, SMARCA2 act 13.0 (no result: DAX1 inh-2) | SMARCA2 act conf inactive | VP16 Luc act 16.4 | hgDAF12 ag 12.1 | LXRb DAF12 ctr inactive
COc1ccc2c(c1)CN1CN(Cc3ccccc3)S(=O)(=O)CC21 (stereo unspecified)	none (no result: DAX1 inh-2)
O=c1nc(N/N=C/C=C/c2ccccc2)cn[nH]1	hgDAF12 agonist 15.5, SMARCA2 act 11.8 | SMARCA2 act conf 11.6 | VP16 Luc act 6.7 | hgDAF12 ag 14.2 | LXRb DAF12 ctr inactive
Nc1[nH]c2cc(Cl)ccc2c1C(=O)N1CCOCC1	none (no result: DAX1 inh-2)
N#Cc1ccc(NC(=O)OC2CCC23CCC(c2ccccc2)CC3)cc1 (stereo unspecified)	none (no result: DAX1 inh-2)
O=c1c(=NNc2ccccc2Cl)c(=O)c2ccccc12	SMARCA2 act 8.4, hcDAF-12 act 7.9 | SMARCA2 act conf inactive | VP16 Luc act inactive | LXRb hcDAF ctr inactive | hcDAF12 conf 23.7
CC(C(=O)N1CCc2ccccc2C1)N(c1ccccc1)S(C)(=O)=O (stereo unspecified)	none
COc1cc(/C=N/NC(=O)c2ccccn2)cc2c1OCO2	hgDAF12 agonist 14.5, SMARCA2 act 16.9 | SMARCA2 act conf 8.5 | VP16 Luc act 8.5 | hgDAF12 ag inactive | LXRb DAF12 ctr inactive
Nc1c(Br)cc2oc(-c3ccccc3)nc2c1Br	DAX1 inh-2 5.0, ssDAF12 agonist 1.1, SMARCA2 act 9.5, hcDAF-12 act 7.4 | SMARCA2 act conf 12.3 | VP16 Luc act 7.2 | LXRb hcDAF ctr inactive | hcDAF12 conf 16.9
C[C@@H]1CCCCO[C@@H](CN(C)C(=O)NC2CCCCC2)[C@@H](C)CN([C@H](C)CO)C(=O)c2cc(N(C)C)ccc2O1	none (no result: DAX1 inh-2)
COc1ccc(S[C@]2(C(=O)N3CCOCC3)CC(=O)N(c3ccccc3)[C@@H]2c2ccc(OC)cc2)cc1	none (no result: DAX1 inh-2)
Cc1nc(NC(=O)c2ccccc2)sc1C	hgDAF12 agonist 13.6, ssDAF12 agonist 1.0, SMARCA2 act 8.2 | SMARCA2 act conf inactive | VP16 Luc act 7.8 | hgDAF12 ag 15.9 | LXRb DAF12 ctr inactive
CC(C)Cc1cc(C(=O)NCc2cccs2)no1	DAX1 inh-1 4.3, hgDAF12 agonist 18.7, SMARCA2 act 12.8 | SMARCA2 act conf inactive | VP16 Luc act 14.4 | hgDAF12 ag 13.2 | LXRb DAF12 ctr inactive
Oc1cccc2ccc(/C=C/c3ccccc3Cl)nc12	SMARCA2 act 12, hcDAF-12 act 7.1 | SMARCA2 act conf inactive | VP16 Luc act 11 | LXRb hcDAF ctr inactive | hcDAF12 conf 6.5
O=C(NCCc1c[nH]c2ccccc12)c1ccc2c(c1)OCO2	hgDAF12 agonist 15.4, ssDAF12 agonist 1.3, SMARCA2 act 9.7, hcDAF-12 act 11.4 | SMARCA2 act conf 13.0 | VP16 Luc act 8.1 | LXRb hcDAF ctr inactive | hcDAF12 conf 9.8 | hgDAF12 ag 17.9 | LXRb DAF12 ctr inactive
CCCCCc1ccc(NC(=O)O[C@@H]2CC[C@@]34CCCN3C(=O)CCC[C@H]4C2)cc1	none (no result: DAX1 inh-1, DAX1 inh-2, SMARCA2 act)
CC(=O)Nc1sc2c(c1-c1nc3ccccc3s1)CN(C(C)C)CC2	hgDAF12 agonist 11, ssDAF12 agonist 2.5, SMARCA2 act 19, hcDAF-12 act 14 | SMARCA2 act conf inactive | VP16 Luc act inactive | LXRb hcDAF ctr inactive | hcDAF12 conf 17
Cc1ccc(NC(=O)c2cc(C)on2)cc1	hgDAF12 agonist 15.3, SMARCA2 act 8.7 | SMARCA2 act conf inactive | VP16 Luc act 18.1 | hgDAF12 ag inactive | LXRb DAF12 ctr inactive
